Measured values taken from PubChem BioAssay (NCI).
This is part of a sample that, as a whole, favours compounds with a hit. Of some 83,000 tested, about 20% had one in any assay.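 Interpretation: 100, growth as untreated; towards 0, rising growth inhibition; 0, no net growth; 0 to -100, cell death. Compounds scoring below 10 were considered active.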 Calls of active or inactive are those of the source.

Each compound was assayed on NCI-H322M lung (assay: NCI-60 one-dose screen, 48 h (100 = growth as untreated, 0 = no growth, -100 = all killed)). Conditions: 10 µM unless noted.
Procedure: Growth inhibition of the NCI-H322M human Non-Small Cell Lung tumor cell line is measured as a screen for anti-cancer activity. Cells are grown in 96 well plates and exposed to the test compound for 48 hours. Compounds are tested at a single concentration, which is 10^-5 M for most compounds. The reported endpoint is percent growth (GI% or GIPRCNT), where numbers from 0 - 100% represent growth inhibition, and numbers from -100% - 0 represent cell death. For example, a value of 40 represents 60% growth inhibition. A value of 0 means no net growth occurred over the course of the experiment. A value of -40 indicates 40% of cells at the beginning of the experiment died by the end of the experiment. A value of -100 means all cells are dead at the end of the experiment.
NCI-60 Human Tumor Cell Lines Screen was performed using the standard one-dose NCI protocol, which is described in more detail at https://dtp.cancer.gov/discovery_development/nci-60/default.htm.
Compounds with GIPRCNT values below 10 were considered active. Activity score was based on GIPRCNT using the following formula: […]
Score is 0 for GIPRCNT values of 100 or above, 50 for GIPRCNT values of 0, and 100 for GIPRCNT values of -100.

Structure (SMILES) | growth
COc1ccc(/C=N/NC(=O)Cn2nc(Cc3ccc(OC)cc3)c3onc(C)c3c2=O)cc1 | 59% (inactive)
O=C(O)c1ccc(-c2ccc(/C=N/NC(=O)c3[nH]c4ccc(Br)cc4c3-c3ccccc3)o2)cc1 | 37.5% (inactive)
O=C(COc1ccc(NC(=O)Nc2ccc(Cl)c(Cl)c2)cc1)N=Nc1c(O)[nH]c2ccc([N+](=O)[O-])cc12 | 85.3% (inactive)
CCCCc1c(Nn2cnnn2)no[n+]1[O-] | 66.7% (inactive)
CC(C)c1ccc2c(N)c(C(=O)Nc3ccc(C(F)(F)F)cn3)sc2n1 | 86.3% (inactive)
O=C(Cn1c(/C=C/c2ccccc2)nc2ccccc2c1=O)Nc1ccccc1 | 87.5% (inactive)
O=c1[nH]n(C(=S)N/N=C/c2ccccc2Cl)c(=O)c2ccccc12 | 5.29% (active)
CC1=C(C(=O)c2ccccc2)C(c2ccc(-n3cncn3)cc2)n2c(nc3ccccc32)N1 (stereo not given) | 79.5% (inactive)
COc1ccc(C(=O)/C=C/c2ccc3ccccc3c2)cc1S(N)(=O)=O | 11.3% (inactive)
CC12CC[C@@H]3[C@]4(C)COC(c5cn[nH]c5-c5cccc(Br)c5)O[C@@H]4CC[C@@]3(C)[C@@H]1CC(C1=CCOC1=O)O2 (stereo not given in full) | 48.6% (inactive)
COc1ccc(C(=O)/C=C/c2ccc(OCc3ccccc3)c(OC)c2)cc1OC | 15.7% (inactive)
COc1cc2oc(-c3cccc(C(=O)Nc4ccc(Cl)cc4)c3)cc(=O)c2c(OCCNC(=O)[C@H](CCC(=O)OC(C)(C)C)NC(=O)OC(C)(C)C)c1OC | 98.4% (inactive)
N/C(=N\N=C\c1ccc([N+](=O)[O-])cc1)c1c(N)nc(=S)[nH]c1-c1ccc(Cl)cc1Cl | 100% (inactive)
COc1ccc(-c2c(Nn3cnnn3)no[n+]2[O-])cc1 | 63.5% (inactive)
COc1ccc(C(=O)Nc2n[nH]c(Nc3ccccc3)c2C#N)cc1 | 106% (inactive)
O=C(CSc1nc2ccccc2c(=O)[nH]1)NCCN1CCCCC1 | 94.8% (inactive)
COc1cc2oc(-c3cccc(NC(=O)[C@H](CC(N)=O)NC(=O)OC(C)(C)C)c3)cc(=O)c2c(OC)c1OC | 101% (inactive)
COc1ccc(NC(=O)Cn2c(/C=C/c3cccc([N+](=O)[O-])c3)nc3ccccc3c2=O)cc1 | 90.7% (inactive)
Cc1cc(N=C2NC(=O)CS2)n[nH]1 | 95.5% (inactive)
O=C(c1ccc(OCCN2CCOCC2)cc1)C1[C@H](c2ccc(Cl)cc2)[C@@H](c2ccccc2)NC12C(=O)Nc1ccc(Br)cc12 (stereo not given in full) | 53.8% (inactive)

Structure (SMILES) | growth
COc1ccc(-c2nc(SC(C)C)nc(NCCc3c[nH]c4ccccc34)c2C#N)cc1 | 87.7% (inactive)
COc1ccc(/C=C/c2nc3ccccc3nc2Nc2cccc(C)c2)cc1 | 105% (inactive)
CN(C)c1nc(NCCNS(=O)(=O)c2ccc(C3=Nc4c(N)nc(N)nc4NC(c4ccc(Cl)cc4)C3)cc2)nc(Nc2ccc(F)cc2)n1 (stereo not given) | 66% (inactive)
CC(=O)OC[C@@]1(C)C2CC[C@]3(C)C(CC=C4C5CC(C)(C)CC[C@]5(C(=O)Nc5ccc(Br)cc5)CC[C@]43C)[C@@]2(C)C[C@@H](OC(C)=O)[C@@H]1OC(C)=O (stereo not given in full) | 67.9% (inactive)
O=c1c2ccccc2nc(-c2ccccc2)n1/N=C/c1ccc2ccccc2c1 | 80.1% (inactive)
CN1CCc2c(sc3ncnc(N/N=C/c4ccc(Cl)cc4Cl)c23)C1 | 29.2% (inactive)
CC(C)Sc1nc(NCCc2c[nH]c3ccccc23)c(C#N)c(-c2ccc(F)cc2)n1 | 85.2% (inactive)
O=C1CCCc2cc(OCC(=O)N3CCCCC3)ccc2N1 | 116% (inactive)
CC1(C)CC[C@]2(C(=O)O)CC[C@]3(C)C(=CCC4[C@@]5(C)C[C@@H](O)[C@@H]6OC(c7ccco7)OC[C@@]6(C)C5CC[C@]43C)C2C1 (stereo not given in full) | 30.1% (inactive)
COc1ccc2nc(Nc3cccc(NC(=O)c4ccc(CN5CCCN(C)CC5)c(C(F)(F)F)c4)c3)ccc2c1 | -86.4% (active)
Cc1ccc(C(=O)C(c2c[nH]c3ccccc23)c2c[nH]c3ccccc23)cc1 | 81.8% (inactive)
Cc1cnc(C(=O)NNc2nc3cc(F)ccc3n3c(C(=O)N4CC5CC(C4)N5)ccc23)cn1 | 35.4% (inactive)
COc1ccc(/C=C/c2n(Cc3ccc4ccccc4c3)c3ccccc3[n+]2Cc2ccc3ccccc3c2)cc1 | -96.2% (active)
O=C(/C=C/c1ccc(-c2ccccc2)cc1)c1nc2ccccc2n1Cc1ccc(F)cc1 | 64.5% (inactive)
Cc1cc2c(cc1Cl)C(=O)/C(=C/c1ccc(F)cc1)O2 | 99.6% (inactive)
C(=C\c1cc(/C=C/c2ccccc2)c2ccccc2n1)/c1ccccc1 | 120% (inactive)
C/C(=N\Nc1ccc(S(N)(=O)=O)cc1)c1ccc(N=Nc2c(Nc3ccccc3)[nH][nH]c2=O)cc1 | 9.22% (active)
O=C(c1ccc(OCCN2CCOCC2)cc1)C1[C@H](c2ccc(Cl)cc2)[C@@H](c2ccccc2)NC12C(=O)Nc1ccc(Cl)cc12 (stereo not given in full) | 55.6% (inactive)
COc1cc2c(c(OC)c1OC)C(=O)CC(c1cccc(NC(=O)c3cc(NC(=O)[C@H](CO)NC(=O)OC(C)(C)C)ccc3Cl)c1)O2 (stereo not given in full) | 42.5% (inactive)
O=C1Nc2cc(Cl)ccc2/C1=C/c1cccc(OCc2ccccn2)c1 | 68.2% (inactive)
